# Source: the supplement of paper PMC6555819
# How the values were obtained:
# Assay in all cases: PBM binding z-score (relative to random genomic background probes); higher = stronger binding; sequences stand for … in GC…GCGATTGACAGCGTAGAATGAAGG
# [1] = test system: PPARg:RXRa DBDmut IVT, anti-RXR (DBD mutation: RXRa K156A/R161A, NR concentration 270 nM, RXRa partner concentration 90 nM)
# Method in brief: (§1)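 Ligand-free nuclear receptor dimers were applied to custom Agilent 4×180K protein-binding microarrays whose double-stranded probes carried direct-repeat seeds, single-nucleotide variants, half-site ablations and random human genomic background sequences in 34-nt variable regions. Incubation lasted 1 h. Binding z-scores were computed against the random background probes from regression-normalized fluorescence.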
# [2] = test system: PPARg:RXRa IVT, anti-PPARg (NR concentration 270 nM, RXRa partner concentration 90 nM)
# Method in brief: as §1
# [3] = test system: PPARg DBDmut:RXRa IVT, anti-PPARg (DBD mutation: PPARg1 K132A/R137A, NR concentration 270 nM, RXRa partner concentration 90 nM)
# Method in brief: as §1
# [4] = test system: PPARg DBDmut IVT, anti-PPARg (DBD mutation: PPARg1 K132A/R137A, NR concentration 270 nM)
# Method in brief: as §1
# [5] = test system: PPARg homodimer (NR concentration 180 nM)
# Method in brief: as §1
# [6] = test system: PXR:RXRa (NR concentration 270 nM, RXRa partner concentration 90 nM)
# Method in brief: as §1
# [7] = test system: PXR homodimer (NR concentration 270 nM)
# Method in brief: as §1
# [8] = test system: RARa:RXR (NR concentration 270 nM, RXRa partner concentration 90 nM)
# Method in brief: as §1
# [9] = test system: RARa homodimer (NR concentration 270 nM)
# Method in brief: as §1
# [10] = test system: RARb:RXRa (NR concentration 270 nM, RXRa partner concentration 90 nM)
# Method in brief: as §1
Sequence,PBM binding z-score [1],PBM binding z-score [2],PBM binding z-score [3],PBM binding z-score [4],PBM binding z-score [5],PBM binding z-score [6],PBM binding z-score [7],PBM binding z-score [8],PBM binding z-score [9],PBM binding z-score [10]
AGAATGAGGTTATTACGATCAGGGAATTGCGGTC,3.27,2.51,1.02,0.66,0.902,1.26,0.487,1.78,1.21,1.42
CCGACTGGGGCAAAGATTACCATACTCAGTACGA,4.42,3.1,-0.00287,-0.543,0.462,-0.644,-0.342,-0.848,-0.293,0.284
GCTATTAGTTGAAAGGACAACCGAATGATTCTCG,0.447,-0.166,0.553,0.18,0.735,-0.372,0.0666,-0.189,1.02,1.32
GCGACTGGGGCAGAGCAGGTTACCATAAGGTTGG,3.52,2.22,-0.693,-0.694,-0.578,-0.201,-0.162,-0.103,-0.568,0.569
TCTTGTAGATCAAAGGTGAAGAAAGCCGAAGCCT,2.96,3.53,-0.0532,0.112,0.161,0.885,-0.554,1.86,-0.538,1.49
CCTACTGGGCCATTCACAGGTCATTGATCATATG,4.38,4.07,0.164,0.233,1.37,2.11,0.599,2.4,0.567,2.03
CGAACTAGGTCAAGGACTGTGAATCTCCGCACGC,8.18,8.06,0.764,0.958,1.34,0.92,-0.392,1.78,0.232,4.01
TCTAGTAGGTTAGTCGGGGCATTCAGCCAACATA,4.91,4.13,0.243,0.851,1.41,0.733,0.807,0.939,0.282,0.996
TGGAGTAGGTTAGTCGGGGCATTCAGCCAACATA,3.42,3.51,-0.389,-0.234,1.08,0.401,0.996,0.374,0.676,1.03
TAGCCTAGGTTATTGGGCCAGTATAGTACGCATC,2.14,2.87,-0.637,0.0704,-0.257,0.000197,-0.646,0.299,-1.1,0.689
ACTTACGGGTCAACGAGGTTATAGCCCGCGTATA,3.54,3.99,0.579,0.364,2.12,5.03,2.93,4.97,-0.101,4.03
GCATGTAGATCAAGGTTAAGAAAGACTAAGCTAA,1.08,0.797,-0.718,-0.329,-0.173,0.293,-0.179,0.536,-0.356,0.552
TCGAGTAGGTTAGGTGCATTCAGAATGGCGTCGA,1.94,1.03,-0.609,-0.486,-0.132,0.0438,0.333,-0.0756,-0.18,0.175
CCTAGTTGGTCAAGGTCATACACGCTATAGGTAC,2.28,3.11,0.777,1.26,3.11,4.21,3.04,4.33,2.79,4.04
CAAACTAGGTCACAGGTCAAAGTCGAGCCAACCA,8.4,9.27,4.16,4.09,4.17,4.41,0.711,5.81,0.827,4.7
TCGAGTAGGTTACCAATGGGGAATTCAGCTTTCT,3.57,2.58,-0.097,-0.739,-0.227,-0.148,-1.08,0.0848,-1.2,0.621
AGAATGAGGTTAAGATCAGGGATACAGAATACAT,3.07,2.89,0.847,0.843,0.828,1.23,0.547,2.08,0.49,1.92
ATATGTGGGTTAGCTGGGGTCATTCAGACTAGGC,6.16,5.6,3.15,2.88,3.21,6.47,6.39,5.9,1.64,2.96
GCGACTGGGGCAAAGCAGGGTACCATAAGGTTGG,3.87,3.24,-0.359,-0.643,-0.201,-0.102,-0.367,0.315,-0.579,0.894
GCATATAGGTAATACCAGGTGAAAGTCCGATTGT,4.03,3.4,0.784,0.508,0.56,0.0811,0.268,1.47,0.331,-0.00831
AGAATAAGGTTAAGATCAGGGAAACAGAATACAT,1.89,1.76,1.42,1.21,1.6,1.18,0.822,1.93,1.11,2.46
TCTAGTTGGTCAAAGGTCACACACTCGAAATGCG,3.69,6.56,2.18,2.02,6.43,6.12,1.83,7.45,3.65,5.09
TCAGACAGGTGAAAGTAACTCAGGTACGCAGTCG,2.49,1,0.398,0.588,0.14,0.584,0.498,0.768,0.295,0.907
CGTCGAAGGTCAAGGTCAGTGAAAGAGACTCGAA,2.61,4.52,0.183,-0.374,2.78,4.3,0.957,4.46,1.26,5.88
CAAACTAGGTCACCGGTAGGTCAAAGTCCGCATG,8.32,9.19,3.98,4.14,4.51,4.51,0.526,5.43,1.6,4.95
